# According to PubChem BioAssay (EPA / NIEHS):
# The source made the active and inactive calls. How the source made its calls: active means hit-call score of the fitted dose curve at least 0.9, where 1 is the maximum; inactive means score below 0.9.
# Assay: ATG_TA_CIS: Attagene CIS-FACTORIAL HepG2 Assay for human TA Basal Promoter (AID 2282964)
# Conditions: HepG2 Attagene CIS-factorial TA basal promoter reporter; actives raise or lower the signal
# Method: ATG_CIS is a cell-based, multiplexed-readout assay that uses HepG2, a human liver cell line, with measurements taken at 24 hours after chemical dosing in a 24-well plate.ATG_TA_CIS is one of 52 assay component(s) measured or calculated from the ATG_CIS assay. It is designed to make measurements of mRNA induction, a form of inducible reporter, as detected with fluorescence intensity signals by Reverse transcription polymerase chain reaction (RT-PCR) and Capillary electrophoresis technology.Data from the assay component ATG_TA_CIS was analyzed into 1 assay endpoint. This assay endpoint, ATG_TA_CIS, was analyzed with bidirectional fitting relative to DMSO as the negative control and baseline of activity. Using a type of inducible reporter, measures of mRNA for gain or loss-of-signal activity can be used to understand the background control at the transcription factor-level as they relate to the gene . Furthermore, this assay endpoint can be referred to as a secondary readout, because this assay has produced multiple assay endpoints where this one serves a background control function. To generalize the intended target to other relatable targets, this assay endpoint is annotated to the background measurement intended target family, where the subfamily is internal marker.
# Human liver HepG2 cells are transiently transfected with multiple reporter transcription units (MRTUs) in 6-well plates using FuGene 6 reagent (Roche; 3 ml FuGene/1 mg DNA). The MRTU constructs are regulated by a cis-regulating element (promoter). […] A major difference between the CIS and TRANS system is that in CIS activities of endogenous TFs are measured, whereas the TRANS assay evaluates changes in activities of exogenous, chimeric NR-Gal4 proteins. […] At the end of 24 hour incubation, total RNA was isolated using TriZol reagent (Invitrogen). The isolated RNA is then reverse-transcribed using oligo(dT) primer and Mo-MLV reverse transcriptase (Invitrogen) with DNAse I (Ambion) treatment for 30 min. The one-tenth of the produced cDNA was amplified by PCR using Taq DNA polymerase (Invitrogen) and two reporter sequence-specific primers. The PCR products were fluorescently labeled by primer extension with 6-arboxyfluorescein (6-FAM) 5'-labeled reporter sequence-specific primer (2 min at 95 C, 20 s at 68 C and 10 min at 72 C) and these products were digested with 5U of HpaI (New England Biolabs) for 2h at 37 C. The fragments were purified using Qiaquick PCR columns (Qiagen), analyzed on an ABI 3130xL genetic analyzer (Applied Biosystems) with peak positions identified by using a set of X-rhodamine (ROX)-labeled MapMarker1000 molecular weight standards (BioVentures). The raw capillary electrophoresis data was processed using Attagraph software (Attagene).
Structure (SMILES),outcome,AC50
C1CNCCN1,inactive,
O=C(Oc1ccccc1)c1ccccc1O,inactive,
CCCCC1CCC(=O)O1 (stereo not given),inactive,
Oc1ccccc1Cc1ccccc1O,inactive,
O=C(O)c1cc(O)c2ccccc2c1O,,60.2 µM (active)
CCCCCCCCCCCC(=O)OCC,inactive,
CCC[Si](OC)(OC)OC,inactive,
COc1ccc(C(=O)c2ccccc2)c(O)c1,,121 µM (active)
N#Cc1ccc(C2CCCc3cncn32)cc1 (stereo not given),inactive,
CCCCCCCCCCCC(=O)N(C)CC(=O)O,inactive,
CC(C)(c1ccccc1)c1ccc(Nc2ccc(C(C)(C)c3ccccc3)cc2)cc1,inactive,
CC(C=O)c1ccccc1 (stereo not given),inactive,
C=C(C)C1CC=C(C)CC1 (stereo not given),inactive,
Nc1ccc(C(=O)OCCCOC(=O)c2ccc(N)cc2)cc1,,63.7 µM (active)
Cc1ccc(S(=O)(=O)N=C=O)cc1,inactive,
C=CC(=O)OCCCCCCOC(=O)C=C,inactive,
C=CCCCCCCCCO,inactive,
O=C(Oc1ccccc1)c1ccccc1C(=O)Oc1ccccc1,inactive,
O=C(Cl)c1c(Cl)c(Cl)c(C(=O)Cl)c(Cl)c1Cl,inactive,
C[Si]1(C)O[Si](C)(C)O[Si](C)(C)O[Si](C)(C)O[Si](C)(C)O1,inactive,

Structure (SMILES),outcome,AC50
CCCCNS(=O)(=O)c1ccc(C)cc1,inactive,
Nc1ccnc(=O)[nH]1,inactive,
CC(=O)c1ccccc1O,inactive,
N=C1C=CC(=C(c2ccc(N)cc2)c2ccc(N)cc2)C=C1,,81.3 µM (active)
O=C(O)c1ccc2c(c1)C(=O)OC2=O,inactive,
Nc1ccc(O)c([N+](=O)[O-])c1,inactive,
CC/C=C\C/C=C\C/C=C\CCCCCCCC(=O)OC,inactive,
Cc1ccc(C)c(OCCCC(C)(C)C(=O)O)c1,inactive,
CCCCNS(=O)(=O)c1ccccc1,inactive,
O=C(O)CCCC(=O)O,inactive,
CCCCCC(=O)OCC,inactive,
CCCCOCCOCCOC(C)=O,inactive,
Cc1c[nH]c(=O)[nH]c1=O,inactive,
CCOC(=O)CC(=O)c1ccccc1,inactive,
C=CC(=O)O[C@H]1C[C@@H]2CC[C@@]1(C)C2(C)C,,141 µM (active)
CC(=O)/C=C/C1C(C)=CCCC1(C)C (stereo not given),inactive,
CC1=CP(=O)(c2ccccc2)CC1 (stereo not given),inactive,
CC(C)c1cccc(C(C)C)c1N,inactive,
CC(=O)OCC=C(C)C,inactive,
O=C(O)CC(C(=O)O)S(=O)(=O)O (stereo not given),inactive,
